# Reference: PubChem BioAssay
# Values without a mark were called inactive. The list shows a part of the results. Activity calls are given as the source filed them.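 The calls were made as follows, unless noted: active = signal rise of 40% or more at 20 µM, treated as a fluorescence artifact; inactive = the rest.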
# What was measured:
# [1] = Apaf-1 inhibitors, single-dose retest, confirmation, biochemical, fluorescence, DEVD-Rh110, 20 µM (AID 504614;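 active = mean inhibition of at least 40% at 20 µM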;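 also: plate controls were DMSO wells for no effect and DEVD-CHO caspase inhibitor control wells for full effect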); settings: reconstituted apoptosome, caspase-3 DEVD-Rh110 fluorescence; at 20 µM; active compounds read high
# [2] = Rh110 fluorescence interference by putative Apaf-1 inhibitors, confirmation, artefact control for Apaf-1 inhibitor project, biochemical, 20 µM (AID 504615); settings: quenched caspase reaction, at 20 µM, active compounds read high
# [3] = inhibition of Brca1/Bard1 split-luciferase complementation, confirmation, counter-screen for Mdm2/MdmX interaction inhibitor project, luminescence, single concentration (AID 504668; call rule not given here); settings: Brca1/Bard1 bimolecular luciferase complementation counterscreen, at 8 µM, active compounds read high
# [4] = HIF-2a reporter inhibitor retest, confirmation, luminescence, 786-0 RCC cells (AID 651580;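 active = mean inhibition across four replicates of at least 40 percent at the single tested concentration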); settings: HIF-2a luciferase reporter luminescence, overnight, at 18.8 µM, active compounds read high
# [5] = HIF-1a luciferase reporter signal reduction – MiaPaCa-2 cells, single concentration, counter-screen for HIF-2a inhibitor project, confirmation (AID 651589;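 active = mean inhibition of the reporter signal across four replicates at the single tested dose of 50% or more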); settings: MiaPaCa-2 HIF-1a luciferase reporter, desferoxamine, overnight; at 18.8 µM; active compounds read high
# [6] = fluorescence interference of Apaf-1 inhibitor hits, dose response, artefact control for Apaf-1 inhibitor project (AID 588538; call rule not given here); settings: fluorescence interference counterscreen, Apaf-1 assay format
structure (smiles),measurement,setting,value
O=C(Cc1cc(=O)[nH][nH]1)N/N=C/c1ccccc1[N+](=O)[O-],inhibition,[1],5.01%
same,activation (fluorescence interference),[2],0.43%
NC[C@H](Cc1ccccc1)NCCc1cc(C(F)(F)F)cc(C(F)(F)F)c1,inhibition,[1],17.2%
same,activation (fluorescence interference),[2],11.5%
Cc1ccc2c(c1)C1CN(C)CCC1N2S(=O)(=O)c1ccc(Oc2ccc([N+](=O)[O-])cc2)cc1 (stereo not given),inhibition,[1],20.2%
same,activation (fluorescence interference),[2],1.73%
CCC(=O)Nc1c(S(=O)(=O)c2ccccc2)c2nc3ccccc3nc2n1Cc1ccccc1,inhibition,[1],16.3%
same,activation (fluorescence interference),[2],-0.44%
C#CCOCCOCCOCCNc1nc(N2CCN(C(=O)C([C@@H](C)O)n3cc([C@@H](N)CCCCN)nn3)CC2)nc(N2CCN(C(=O)[C@H](CCCCN)n3cc(CN)nn3)CC2)n1 (stereo not given in full),inhibition,[1],1.31%
same,activation (fluorescence interference),[2],-7.33%
Cc1ccc(-c2ccc(/C=N/NC(=O)CN3CCOCC3)o2)cc1[N+](=O)[O-],inhibition,[1],27.9%
same,activation (fluorescence interference),[2],-3.95%
CN1CCN(c2ccccc2NC(=O)COc2ccc(C3CCCCC3)cc2)CC1,inhibition,[1],7.86%
same,activation (fluorescence interference),[2],2.41%
CCc1ccc(CNC(=O)C2CCN(c3nnc(C)c4c(C)n(-c5ccc(C)cc5)nc34)CC2)cc1,inhibition,[1],13.2%
same,activation (fluorescence interference),[2],0.21%
same,inhibition,[3],23.7% (active)
same,inhibition,[4],-2.57%
same,inhibition,[5],20.1%
O=C(CCNS(=O)(=O)c1ccccc1)NCCSc1ccc(Br)cc1,inhibition,[1],40% (active)
same,activation (fluorescence interference),[2],5.12%
same,IC50,[6],> 100 µM
Oc1ccc(N=Cc2c(O)ccc3ccccc23)cc1,inhibition,[1],19.4%
same,activation (fluorescence interference),[2],0.51%
O=C1NNC(c2ccccc2)=N/C1=C\c1ccc(Cl)cc1,inhibition,[1],43.9% (active)
same,activation (fluorescence interference),[2],7.08%
same,IC50,[6],> 100 µM
CN(C)S(=O)(=O)c1ccc2oc(SCC(=O)Nc3ccccc3F)nc2c1,inhibition,[1],77.8% (active)
same,activation (fluorescence interference),[2],10.6%
same,IC50,[6],> 100 µM
CC(C)c1ccccc1OCC(O)CN(CC(O)COc1cccc2ccccc12)C(C)C (stereo not given),inhibition,[1],16.9%
same,activation (fluorescence interference),[2],14.2%
COC1=C(N2CCOCC2)C(=O)c2ccccc2C1=O,inhibition,[1],29.1%
same,activation (fluorescence interference),[2],4%
CCN(CC(=O)NCc1cccs1)C(=O)c1cccc(S(=O)(=O)Nc2ccccc2OC)c1,inhibition,[1],36.9%
same,activation (fluorescence interference),[2],-3.02%
COc1cccc(-c2sc3ccc(OC)cc3c2-c2ccc(OCCN3CCCCC3)cc2)c1,inhibition,[1],4.75%
same,activation (fluorescence interference),[2],11.8%
same,inhibition,[3],32.7% (active)
Cc1cc(C)n(-c2nc(SCC(=O)N3CCCC3)c3c4c(sc3n2)CCCC4)n1,inhibition,[1],26.4%
same,activation (fluorescence interference),[2],8.64%
CCOC(=O)N1CCC(c2cc(=O)n(-c3ccccc3)[nH]2)CC1,inhibition,[1],32.4%
same,activation (fluorescence interference),[2],8.7%
C=CCC[C@H](Cc1ccc(F)cc1)C(=O)OC[C@@H](NC(=O)[C@@H](CC=C)CC(=O)N[C@H](CO)Cc1ccccc1)C(C)(C)C,inhibition,[1],14.6%
same,activation (fluorescence interference),[2],3.46%
